# Results filed as inconclusive are left out. Activity calls are given as the source filed them. The calls were made as follows: active = hit-call score of the fitted dose curve at least 0.9, where 1 is the maximum; inconclusive = response in the unintended direction; inactive = score below 0.9. Peptide text beside a SMILES is read from it.
# Biological target: Bile acid receptor (Homo sapiens) (UniProt Q96RI1)
# Assay: OT_FXR_FXRSRC1_1440: Odyssey Thera (OT) 24-hour HEK293T Protein-Complementation Assay for Farnesoid X receptor/SRC-1 Co-activator (AID 2283384)
# Method in brief: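 Cell-based binding reporter: interaction of FXR with SRC-1 brings reporter fragments together, giving a fluorescence signal read 24 h after dosing of HEK293T cells.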
# Bile acid receptor (Homo sapiens), sequence (Q96RI1 whole entry, looked up): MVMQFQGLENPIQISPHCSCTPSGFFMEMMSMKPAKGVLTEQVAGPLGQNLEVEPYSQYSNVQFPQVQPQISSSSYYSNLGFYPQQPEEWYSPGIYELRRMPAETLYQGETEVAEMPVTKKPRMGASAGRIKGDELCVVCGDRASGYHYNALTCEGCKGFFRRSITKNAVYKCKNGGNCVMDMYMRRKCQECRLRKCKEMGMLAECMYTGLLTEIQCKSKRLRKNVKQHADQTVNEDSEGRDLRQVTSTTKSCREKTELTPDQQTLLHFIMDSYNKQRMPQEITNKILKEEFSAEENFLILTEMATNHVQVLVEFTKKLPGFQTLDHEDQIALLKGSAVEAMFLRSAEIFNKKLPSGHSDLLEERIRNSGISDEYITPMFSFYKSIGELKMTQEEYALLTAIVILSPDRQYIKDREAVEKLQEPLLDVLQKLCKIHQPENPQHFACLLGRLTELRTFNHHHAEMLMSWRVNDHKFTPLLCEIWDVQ
SMILES,outcome,AC50
CC12CCC(CC1)C(C)(C)O2,inactive,–
CCN1CN(CC)CN(CC)C1,inactive,–
Nc1ccc(C(=O)O)cc1,inactive,–
CCc1occc(=O)c1O,inactive,–
COc1ccc(C(=O)c2ccccc2)c(O)c1,inactive,–
O=C(OCc1ccccc1)c1ccc(O)cc1,–,50 µM (active)
Cc1cc(C)n(CO)n1,inactive,–
CCCCCCOC(=O)CCCCC(=O)OCCCCCC,inactive,–
O=C(Nc1ccccc1)c1cc(Cl)ccc1O,–,17.5 µM (active)

# Biological target: Retinoic acid receptor RXR-alpha (Homo sapiens) (UniProt P19793)
# Sequence (P19793 whole entry, looked up): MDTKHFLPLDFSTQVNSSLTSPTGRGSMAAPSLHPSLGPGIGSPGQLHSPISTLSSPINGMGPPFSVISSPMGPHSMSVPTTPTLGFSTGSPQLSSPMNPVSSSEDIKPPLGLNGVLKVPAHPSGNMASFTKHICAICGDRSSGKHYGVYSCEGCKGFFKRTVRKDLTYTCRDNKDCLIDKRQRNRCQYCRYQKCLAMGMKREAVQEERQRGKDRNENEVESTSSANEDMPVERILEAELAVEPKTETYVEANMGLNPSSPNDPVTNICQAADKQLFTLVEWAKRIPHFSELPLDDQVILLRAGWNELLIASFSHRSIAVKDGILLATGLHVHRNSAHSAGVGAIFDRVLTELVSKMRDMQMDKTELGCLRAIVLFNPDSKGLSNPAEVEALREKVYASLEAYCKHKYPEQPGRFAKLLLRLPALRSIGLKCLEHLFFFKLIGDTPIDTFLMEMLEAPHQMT
# Assay: OT_NURR1_NURR1RXRa_0480: Odyssey Thera (OT) 8-hour HEK293T Protein Complementation Assay for Nurr1/retinoid X receptor (RXR) (AID 2283385)
# Method in brief: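 Compounds are applied to HEK293T cells carrying Nurr1 and RXRα linked to reporter fragments. After 8 h, fluorescence intensity reports heterodimer formation, with DMSO as baseline.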
SMILES,outcome,AC50
CCCCCCCO,inactive,–
CCN1CN(CC)CN(CC)C1,inactive,–
Nc1ccc(C(=O)O)cc1,inactive,–
CCc1occc(=O)c1O,inactive,–
CC1=CC=C(C(C)C)CC1,inactive,–
COc1ccc(C(=O)c2ccccc2)c(O)c1,inactive,–
O=C(O)CC(C(=O)O)S(=O)(=O)O (stereo not given),inactive,–
CO[Si](C)(C)OC,inactive,–
CCCCCCCCCCCC(=O)N(C)CC(=O)O,inactive,–
O=C(OCc1ccccc1)c1ccc(O)cc1,inactive,–
C=CCOC(=O)c1ccc(C(=O)OCC=C)c(C(=O)OCC=C)c1,inactive,–
CCCCCC[C@@H](O)C/C=C\CCCCCCCC(=O)OCC(O)CO (stereo not given in full),inactive,–
c1ccc(Nc2cccc3ccccc23)cc1,–,77.5 µM (active)
CC(C)=CCCC(C)=CC#N,inactive,–
O=C(Nc1ccccc1)c1cc(Cl)ccc1O,inactive,–
COC(=O)[C@H](Cc1ccccc1)NC(=O)[C@@H](N)CC(=O)O (H-Asp-Phe-OMe),inactive,–
